Experimental data as given in PubChem BioAssay.
Calls of active or inactive are those of the source.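 Rule for the calls, unless noted: active = viability at or below 10% of carrier control in both of two separate runs; inconclusive = viability at or below 10% in only one of the two runs; inactive = the rest.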

Biological target: Receptor tyrosine-protein kinase erbB-2 (Homo sapiens) (UniProt P04626)
Experiment: Her2 expression decrease, cell viability multiplex – SKBR3 breast tumor cells, AlphaScreen, ATP viability, primary screen (AID 461;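 active = Her2 level under about 52% in both replicate screens, with viability over 70% of control, limit read from the data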;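 note: lower value means less Her2 protein in the cells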)
Details: 18-24 h, at 10 µM, hits give low values

Chain of Receptor tyrosine-protein kinase erbB-2 (Homo sapiens) (P04626 whole entry, looked up): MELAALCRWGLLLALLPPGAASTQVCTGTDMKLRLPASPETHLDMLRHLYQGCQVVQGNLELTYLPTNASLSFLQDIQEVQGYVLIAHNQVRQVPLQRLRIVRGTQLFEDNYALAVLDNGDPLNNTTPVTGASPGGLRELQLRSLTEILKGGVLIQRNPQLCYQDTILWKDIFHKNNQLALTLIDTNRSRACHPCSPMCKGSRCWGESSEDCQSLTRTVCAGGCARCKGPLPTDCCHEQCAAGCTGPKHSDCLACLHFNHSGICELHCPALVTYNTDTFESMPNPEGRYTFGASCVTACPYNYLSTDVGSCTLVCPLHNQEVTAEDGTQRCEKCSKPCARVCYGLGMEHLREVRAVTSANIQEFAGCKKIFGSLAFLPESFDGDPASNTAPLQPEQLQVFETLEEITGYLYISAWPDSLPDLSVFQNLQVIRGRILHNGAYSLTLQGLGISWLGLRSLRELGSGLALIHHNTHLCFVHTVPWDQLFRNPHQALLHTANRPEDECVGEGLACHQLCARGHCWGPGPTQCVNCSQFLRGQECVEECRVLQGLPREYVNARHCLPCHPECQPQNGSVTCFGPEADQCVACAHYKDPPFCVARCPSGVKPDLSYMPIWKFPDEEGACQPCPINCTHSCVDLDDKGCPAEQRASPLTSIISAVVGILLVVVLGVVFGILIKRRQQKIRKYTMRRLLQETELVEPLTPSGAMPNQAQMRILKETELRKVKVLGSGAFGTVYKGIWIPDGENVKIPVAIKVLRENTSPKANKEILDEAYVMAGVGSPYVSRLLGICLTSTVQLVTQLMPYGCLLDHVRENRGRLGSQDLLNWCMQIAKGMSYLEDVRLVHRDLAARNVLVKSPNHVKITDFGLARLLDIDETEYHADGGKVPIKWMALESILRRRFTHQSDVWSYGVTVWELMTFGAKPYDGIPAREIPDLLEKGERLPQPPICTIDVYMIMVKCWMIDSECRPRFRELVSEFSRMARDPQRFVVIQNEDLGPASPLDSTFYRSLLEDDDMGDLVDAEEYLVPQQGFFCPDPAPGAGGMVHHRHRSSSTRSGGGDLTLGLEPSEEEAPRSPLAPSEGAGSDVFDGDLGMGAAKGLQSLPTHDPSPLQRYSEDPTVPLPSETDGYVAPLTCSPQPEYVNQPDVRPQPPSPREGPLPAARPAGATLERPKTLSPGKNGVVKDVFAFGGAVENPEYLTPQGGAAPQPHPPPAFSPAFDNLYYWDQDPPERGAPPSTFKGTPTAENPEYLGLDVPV

SMILES	Her2 level
CCOC(=O)Nc1ccc2c(c1)N(C(=O)CN(CC)CC)c1ccccc1C=C2	93% (inactive)
O=C1C(Cl)=C(N2CCOCC2)C(=O)N1CCc1ccccc1	84% (inactive)
CCN(CCCNC(=O)CCNC(=O)Cn1ccc2ccccc2c1=O)c1ccccc1	87.5% (inactive)
O=C(Nc1cccc2ccccc12)N1CCOCC1	103% (inactive)
O=C1C(Cl)=C(N2CCCCC2)C(=O)N1c1ccccc1Cl	79.5% (inactive)
CCC1(c2ccc(F)cc2)NC(=O)N(CC(=O)c2ccc[nH]2)C1=O (stereo not drawn)	117% (inactive)
Nn1c(SCC(=O)Nc2ccc(F)cc2)nnc1-c1cccnc1	81% (inactive)
CC1=C(C(N)=O)C(c2cccnc2)n2nc(SCc3ccccc3Cl)nc2N1 (stereo not drawn)	94.5% (inactive)
COc1cc2c(cc1OC)C(c1cccnc1)CC(=O)N2 (stereo not drawn)	95% (inactive)
CC(=O)c1cccc(NC(=O)c2ccc(NS(C)(=O)=O)cc2)c1	80.5% (inactive)
CCC(C)(C)n1nnnc1C(c1ccc(OC)c(OC)c1)N1CCN(c2ccc(F)cc2)CC1 (stereo not drawn)	93.5% (inactive)
Cc1cccc(C)c1NC(=O)CS(=O)CC(=O)NC1CCCc2ccccc21 (stereo not drawn)	82.5% (inactive)
COc1ccccc1-c1cn[nH]c(=S)n1	108% (inactive)
COc1ccc(S(=O)(=O)N2CCOCC2)cc1C(=O)Nc1cc(C)on1	124% (inactive)
Cc1cc(C(=O)OCCO)c(C#N)c(N)n1	90.5% (inactive)
CCOC(=O)c1nnc(-c2ccccc2)o1	87.5% (inactive)
COCC(=O)Nc1sc2c(c1C(=O)OC)C(C(=O)OC)CC2 (stereo not drawn)	108% (inactive)
Cc1oc(-c2ccc(Cl)cc2)nc1CS(=O)CC(=O)NCCCN(C)C1CCCCC1 (stereo not drawn)	101% (inactive)
Cn1c(=O)c(-c2ccccc2)nn2c3ccccc3nc12	63.5% (inactive)
CCN1CCN(c2ncnc3c2oc2nc(C)c4c(c23)CC(C)(C)OC4)CC1	122% (inactive)
CCn1c(=O)cc(SCC(=O)Nc2cccnc2)c2ccccc21	89.5% (inactive)
COCCCNS(=O)(=O)c1ccc2c(c1)CCN2C(C)=O	99% (inactive)
CCN(CC)S(=O)(=O)c1ccc(Cl)c(C(=O)OC)c1	93% (inactive)

System: not listed separately
Experiment: reduced viability of SK-BR-3 breast cancer cells – cell-based, 24 h, human, pilot screen (AID 572);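 note: compound exposure lasted between 18 and 24 h rather than exactly 24 h; 100% = carrier-treated control wells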
Details: SK-BR-3 viability, CellTiter-Glo luminescence, at 10 µM, hits give low values

SMILES	viability
O=C(NCCO)c1scc2c1OCCO2	104% (inactive)
CN(c1ccccc1)S(=O)(=O)c1ccc(C(=O)OCC(=O)NCc2ccco2)cc1	95.5% (inactive)
Clc1ccc(SCCn2ccnc2)cc1	96% (inactive)
CC(C)(CO)NC(=O)CCCOc1ccc(Cl)cc1Cl	97% (inactive)
Cc1ccccc1NC(=O)CSc1nc(N)c(C#N)c(-c2cccs2)c1C#N	115% (inactive)
CCN(CC)C(=O)CSc1nc2ccc(NC(=O)CSc3nccn3C)cc2s1	88.5% (inactive)
Cc1cc(Oc2ccccc2)nc(-c2ccccc2)n1	100% (inactive)
COc1ccc(S(=O)(=O)CCC(=O)O)cc1	96.5% (inactive)
O=C(Nc1ccc(OC(=O)c2ccco2)cc1)c1ccco1	96.5% (inactive)
CCCc1nnc(SCC(=O)N2CCOCC2)n1Cc1ccco1	126% (inactive)
Cc1ccc(S(=O)(=O)N2CCC(C(=O)N3CCC[C@H]3C(=O)NCc3ccccc3)CC2)cc1	117% (inactive)
C=C(C)Cn1c(N2CCN(CC)CC2)nc2c1c(=O)[nH]c(=O)n2C	99.5% (inactive)
Cc1cc2oc(=O)cc(CN3CCN(Cc4ccc5c(c4)OCO5)CC3)c2cc1C	96.5% (inactive)
Cn1c(=O)c(C(=O)Nc2cccnc2)c(O)c2ccccc21	81% (inactive)
C=Cn1c(C(=O)O)cc(CC)c1-c1ccccc1	96% (inactive)
COc1ccccc1N1C(=O)CC(Sc2nc(C)cc(C)n2)C1=O (stereo not drawn)	87% (inactive)
COc1cccc(NC(=O)NC2(C(F)(F)F)Oc3ccccc3O2)c1	91.5% (inactive)
CCOC(=O)Nc1ccc2c(c1)N(C(=O)CN(CC)CC)c1ccccc1C=C2	87.5% (inactive)
O=C1C(Cl)=C(N2CCOCC2)C(=O)N1CCc1ccccc1	104% (inactive)
CCN(CCCNC(=O)CCNC(=O)Cn1ccc2ccccc2c1=O)c1ccccc1	97.5% (inactive)

SMILES	viability
O=C(Nc1cccc2ccccc12)N1CCOCC1	119% (inactive)
O=C1C(Cl)=C(N2CCCCC2)C(=O)N1c1ccccc1Cl	106% (inactive)
CCC1(c2ccc(F)cc2)NC(=O)N(CC(=O)c2ccc[nH]2)C1=O (stereo not drawn)	110% (inactive)
Nn1c(SCC(=O)Nc2ccc(F)cc2)nnc1-c1cccnc1	90.5% (inactive)
CC1=C(C(N)=O)C(c2cccnc2)n2nc(SCc3ccccc3Cl)nc2N1 (stereo not drawn)	79% (inactive)
COc1cc2c(cc1OC)C(c1cccnc1)CC(=O)N2 (stereo not drawn)	106% (inactive)
CC(=O)c1cccc(NC(=O)c2ccc(NS(C)(=O)=O)cc2)c1	118% (inactive)
CCC(C)(C)n1nnnc1C(c1ccc(OC)c(OC)c1)N1CCN(c2ccc(F)cc2)CC1 (stereo not drawn)	80% (inactive)
Cc1cccc(C)c1NC(=O)CS(=O)CC(=O)NC1CCCc2ccccc21 (stereo not drawn)	96.5% (inactive)
COc1ccccc1-c1cn[nH]c(=S)n1	101% (inactive)
COc1ccc(S(=O)(=O)N2CCOCC2)cc1C(=O)Nc1cc(C)on1	102% (inactive)
Cc1cc(C(=O)OCCO)c(C#N)c(N)n1	92% (inactive)
CCOC(=O)c1nnc(-c2ccccc2)o1	101% (inactive)
COCC(=O)Nc1sc2c(c1C(=O)OC)C(C(=O)OC)CC2 (stereo not drawn)	75.5% (inactive)
Cc1oc(-c2ccc(Cl)cc2)nc1CS(=O)CC(=O)NCCCN(C)C1CCCCC1 (stereo not drawn)	91.5% (inactive)
Cn1c(=O)c(-c2ccccc2)nn2c3ccccc3nc12	82.5% (inactive)
CCN1CCN(c2ncnc3c2oc2nc(C)c4c(c23)CC(C)(C)OC4)CC1	91.5% (inactive)
CCn1c(=O)cc(SCC(=O)Nc2cccnc2)c2ccccc21	91.5% (inactive)
COCCCNS(=O)(=O)c1ccc2c(c1)CCN2C(C)=O	97% (inactive)
CCN(CC)S(=O)(=O)c1ccc(Cl)c(C(=O)OC)c1	97% (inactive)
